Among the data in the OligoGym collection are sensor-assay potency score (higher = more potent) values, retold here.
Note: reference of the scale not given here.

The first assay addresses RASSF3. In words: pooled miR-30 sensor sort-seq; sequence = guide strand. Conditions: shRNA.
With TCTTTGATCTCCTCTTTGCTGA, the sensor-assay potency score (higher = more potent) was -0.385.

As for TCTCTTTCTCAACATCTTGTTG, the sensor-assay potency score (higher = more potent) was -1.22.

Consider TATTTATGAACTTTCTCTTTGA, for which the sensor-assay potency score (higher = more potent) is -0.498.

TTTCTCTTTGATCTCCTCTTTG gave a sensor-assay potency score (higher = more potent) of -0.943.

Consider TTTGATCTCCTCTTTGCTGAGG, for which the sensor-assay potency score (higher = more potent) was -0.279.

TTTGCTGAGGTAACTGTGGGTT registered a sensor-assay potency score (higher = more potent) of 0.0248.

The sequence TTCAAGGTCATCTTCAACTTGT came in with a sensor-assay potency score (higher = more potent) of 0.533.

For TTTATGAACTTTCTCTTTGATC, the sensor-assay potency score (higher = more potent) was -0.905.

TAAGTTGTATTTATGAACTTTC returned a sensor-assay potency score (higher = more potent) of -0.5.

Consider TTGTCTGTGACTGCTAAGTTGT, for which the sensor-assay potency score (higher = more potent) was -0.937.

Sequence TGTATTTATGAACTTTCTCTTT registered a sensor-assay potency score (higher = more potent) of -0.702.

The sequence TTCATCTTCTTCCTTGTCCAAG gave a sensor-assay potency score (higher = more potent) of -0.91.

For another assay, the target named is RASSF5. Described as above. The note with it: shRNA.
With TTCTCTCGCGTGTTGTAGCTGT, the sensor-assay potency score (higher = more potent) came out at 0.0292.

TTCTCCTTTAGCACAAAGCTGA had a sensor-assay potency score (higher = more potent) of -0.406.

In turn, TTAAGTGTGAACAACAGGCACC displayed a sensor-assay potency score (higher = more potent) of -0.19.

For the sequence TGAAGCTACACGAACAAGCTTG, the sensor-assay potency score (higher = more potent) worked out at 0.101.

As for TAGCTGTCGATCTTCTGCTTGA, the sensor-assay potency score (higher = more potent) is -0.141.

TTATATATAGCTATATGCCTTT registered a sensor-assay potency score (higher = more potent) of -0.531.

The sequence TTAAAAAGTGCAAACTTCTGGG yielded a sensor-assay potency score (higher = more potent) of 0.479.

The sequence TTGTCCACAACCATGAACTTCT had a sensor-assay potency score (higher = more potent) of 0.0348.

For TCGCGTGTTGTAGCTGTCGATC, the sensor-assay potency score (higher = more potent) is -1.47.

Turning to TTTACAGTTAGTGCAGCGCAGC, the sensor-assay potency score (higher = more potent) is -1.3.

Turning to TTCTGGAAGAGCACTTGTCCGT, the sensor-assay potency score (higher = more potent) was -0.498.

TTGTCCGTCCTTGTGTATCCGC: the sensor-assay potency score (higher = more potent) is -0.676.

Another assay has as its target RASSF8. The description is as above. Conditions: shRNA.
TTGATCTTTTGCTCTAGACGGA showed a sensor-assay potency score (higher = more potent) of -0.232.

In turn, TAAGGCTATGACAACCTCCTGG had a sensor-assay potency score (higher = more potent) of 0.0646.

In the case of TACATCGTTTCTTTTGATCTTT, the sensor-assay potency score (higher = more potent) is -0.624.

As for TATTTCTTGAAGTTGATCCTTC, the sensor-assay potency score (higher = more potent) was found to be 0.825.

Consider TTGATTGATTTGTCAATCTGAG, for which the sensor-assay potency score (higher = more potent) is -0.187.

In turn, TTGAAGTTGATCCTTCAGCTGT gave a sensor-assay potency score (higher = more potent) of -0.249.

Turning to TATTTCATTAGATTCCAGCTGT, the sensor-assay potency score (higher = more potent) turned out to be 1.11.

The sequence TTAGCTTCTTCAACTCATCTGC registered a sensor-assay potency score (higher = more potent) of 0.759.

The sequence TTCTATTTCATTAGATTCCAGC gave a sensor-assay potency score (higher = more potent) of -0.148.

Turning to TTCTCTATAAGGGTGTACCTTC, the sensor-assay potency score (higher = more potent) is -0.973.

As for TTAATTTGTTTTCACATTCTGT, the sensor-assay potency score (higher = more potent) is -0.415.

TTTGCAGTTATTCAGCACCTTT: the sensor-assay potency score (higher = more potent) is -1.3.

The next assay has as its target RBFOX1. Described as above. The note with it: shRNA.
In the case of TTGACCAAACATTTGTCTGAGG, the sensor-assay potency score (higher = more potent) was -0.662.

The sequence TTGTCTGAGGTCCGGATCCCGG came in with a sensor-assay potency score (higher = more potent) of -1.44.

AAACATTTGTCTGAGGTCCGGA yielded a sensor-assay potency score (higher = more potent) of 0.142.

As to TTACATAATATAGCACTCTGGA, the sensor-assay potency score (higher = more potent) was -0.421.
